# Measured values published in PubChem BioAssay (Tox21).
# Where “and” joins values, the source holds several entries; their conditions need not be identical. Identical values can stand only once. Inconclusive results are not listed. Where a call stands in place of a potency, no number is given. More than one record can exist for a structure, and the calls need not agree. Calls of active or inactive are those of the source. Unless noted, calls come from the whole dose curve.
# How the values were obtained:
# [1] = Nuclear factor erythroid 2-related factor 2/antioxidant responsive element (Nrf2/ARE) small molecule agonists: qHTS cell viability counter screen in human keratinocytes (AID 1919968; active = well fitted curve in the direction sought with a large enough effect in the repeat runs; an effect the other way counts as inactive or inconclusive; note: nearly all actives have a fitted effect of over 55% in size; note: potency is the fitted concentration of half-maximal effect)
# Summary of the method: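 Fluorescence read-out from CellTiter-Fluor after 1 h at 37 C. Wells held HaCaT-derived ARE-luciferase reporter cells (1,500/well) treated 23 h with DMSO-dissolved compounds. Run in the same wells as the luciferase agonist read.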
# [2] = Nuclear factor erythroid 2-related factor 2/antioxidant responsive element (Nrf2/ARE) small molecule agonists: luciferase reporter gene qHTS assay in human keratinocytes (AID 1919969); note: nearly all actives have a fitted effect of over 35% in size; note: potency is the fitted concentration of half-maximal effect
# [3] = target: Gonadotropin-releasing hormone receptor (Homo sapiens) (UniProt P30968); experiment: Human gonadotropin-releasing hormone receptor (GnRHR) small molecule agonists, calcium flux assay in GnRHR-HEK293 cells (AID 1920063); note: nearly all actives have a fitted effect of over 35% in size
# Summary of the method: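 Calcium-dye fluorescence, Ex/Em=480/540, recorded every 1 sec over 3 min after compound addition to GnRHR-HEK293 cells. Cells had been seeded 18 hours earlier and dye-loaded for 1 hour at 37 C. Fifteen concentrations, triplicates.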
# [4] = target: KiSS-1 receptor (Homo sapiens) (UniProt Q969F8); experiment: Human kisspeptin (KISS1R) small molecule agonists, calcium flux assay in KISS1R-HEK293 cells (AID 1920064; active = well fitted curve in the direction sought with a large enough effect in the repeat runs; an effect the other way counts as inactive or inconclusive)
# Summary of the method: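 Calcium flux read-out: kinetic fluorescence at Ex/Em=480/540, 1 s intervals over 3 min, after pin-tool compound addition to dye-loaded KISS1R-HEK293 cells. Fifteen concentrations, triplicates.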
# [5] = G protein-coupled receptor (GPCR) small molecule agonists, calcium flux assay: HEK293 wild type cell line counter screen (AID 1920065)
# Summary of the method: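 Agonist mode; 18 h seeding at 37 C, 1 h dye load at 37 C; compounds pinned from DMSO, ATP as positive control; kinetic fluorescence 480/540 nm, 3 min, 1 s reads; 15 concentrations, triplicate.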
# [6] = p53 small molecule agonists, cell-based qHTS assay with human liver microsomes (AID 1963577)
# Summary of the method: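 Cells carrying a p53-responsive bla reporter were rested 5 h (37 C, 5% CO2) before compound transfer. Human liver microsomes plus NADPH, 0.5 mg/mL final apiece, supplied metabolism during the 16 h 37 C exposure.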
# [7] = p53 small molecule agonists, cell-based qHTS assay with rat liver microsomes (AID 1963578)
# Summary of the method: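 Fluorescence from a beta-lactamase reporter under a p53 response element was measured after cells had been incubated 16 h at 37 C with test compound and rat liver microsomes plus NADPH (0.5 mg/mL final each).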
# [8] = p53 small molecule agonists, cell-based qHTS assay with human liver microsomes: qHTS cell viability counter screen (AID 1963579); note: nearly all actives have a fitted effect of over 45% in size; note: potency is the fitted concentration of half-maximal effect
# Summary of the method: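 Seed p53RE-bla cells at 4,000 per well; incubate 5 h at 37 C; add compound, human liver microsomes and NADPH; incubate 16 h at 37 C; add CellTiter-Glo; after 30 min at room temperature, read luminescence.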
# [9] = p53 small molecule agonists, cell-based qHTS assay with rat liver microsomes: qHTS cell viability counter screen (AID 1963580); note: nearly all actives have a fitted effect of over 45% in size; note: potency is the fitted concentration of half-maximal effect
# Summary of the method: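 After the beta-lactamase ratio was read, CellTiter-Glo was added to the same wells and luminescence measured at 30 min; cells had been treated 16 h at 37 C with compounds, rat liver microsomes and NADPH (0.5 mg/mL final each).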
# [10] = p53 small molecule agonists, cell-based qHTS assay: qHTS cell viability counter screen (AID 1963581); note: nearly all actives have a fitted effect of over 45% in size; note: potency is the fitted concentration of half-maximal effect
# Summary of the method: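 Cytotoxicity read-out: ATP-based luminescence (CellTiter-Glo, 30 min RT) measured in the same wells as the p53 reporter assay, HCT-116 p53RE-bla cells, 16 h compound exposure at 37 C.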
# [11] = p53 small molecule agonists, cell-based qHTS assay (AID 1963582; active = well fitted activation curve with a large enough effect in the signal ratio in the repeat runs, not every such curve was filed as active; the % refers to the signal ratio)
# Summary of the method: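 Fluorescence intensity read-out of a beta-lactamase reporter under a p53 response element. Cells were exposed to DMSO-dissolved compounds for 16 h at 37 C, then developed with FRET substrate for 2 h at RT.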
# [12] = cAMP Responsive Elements (CRE) small molecule agonists, cell-based qHTS assay (AID 1963590)
# Summary of the method: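 Beta-lactamase reporter readout: LiveBLAzer B/G FRET substrate, 2 h at room temperature, added after 3 h compound treatment of CRE-bla HEK 293T cells at 37 C/5% CO2.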
# [13] = cAMP Responsive Elements (CRE) small molecule antagonists, cell-based qHTS assay (AID 1963591; active = well fitted inhibition curve with a large enough effect in the signal ratio in the repeat runs, not every such curve was filed as active; the % refers to the signal ratio)
# Summary of the method: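 HEK293T CRE-bla; 18 h preincubation; compound pin-transfer; NKH477 0.25 uM final, 3 h, 37 C; LiveBLAzer FRET substrate 2 h RT.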
# [14] = target: Beta-2 adrenergic receptor (Homo sapiens) (UniProt P07550); experiment: Adrenergic beta2 receptor (ADRB2) small molecule antagonists, cell-based qHTS assay (AID 1963592); note: nearly all actives have a fitted effect of over 50% in size; note: potency is the fitted concentration of half-maximal effect
# Summary of the method: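 Assay format: CHO-ADRB2 cells, 18-20hr seeding at 37C/5% CO2, then compound plus 1nM isoproterenol agonist mix for 0.5hr RT. Homogeneous time-resolved fluorescence cAMP detection after 1hr, expressed as 665/615 nm ratio.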
# [15] = target: Beta-2 adrenergic receptor (Homo sapiens) (UniProt P07550); experiment: Adrenergic beta2 receptor (ADRB2) small molecule agonists, cell-based qHTS assay (AID 1963593);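 note: CHO cells stably overexpressing human ADRB2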
# Summary of the method: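 CHO cells stably over-expressing ADRB2 were plated overnight at 37C, then dosed with compounds plus a stimulation mix containing 100uM IBMX and 25uM Ro-20-1724 for 0.5hr at room temperature. cAMP was measured by HTRF competition, 1hr.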
# [16] = target: D(2) dopamine receptor (Homo sapiens) (UniProt P14416); experiment: Dopamine D2 receptor (DRD2) small molecule agonists, cell-based qHTS assay (AID 1963594); note: nearly all actives have a fitted effect of over 35% in size
# Summary of the method: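 HEK293 cells stably expressing human DRD2, pre-treated with PDE inhibitor Ro20-1724 (0.1 mM final) and compound 10 min at room temperature, then stimulated with NKH477 (200nM […]) for 30 min. cAMP read by HTRF (665/620 nm).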
# [17] = target: D(2) dopamine receptor (Homo sapiens) (UniProt P14416); experiment: Dopamine D2 receptor (DRD2) small molecule antagonists, cell-based qHTS assay (AID 1963595; active = well fitted inhibition curve with a large enough effect in the signal ratio in the repeat runs, with a control signal flat; the % refers to the signal ratio)
# Summary of the method: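 DRD2-HEK293; 0.1 mM Ro20-1724; cpd 10 min RT; NKH477 200 nM + quinpirole 12 nM, 30 min RT; HTRF cAMP (cAMP-d2/anti-cAMP cryptate), 665/620 nm ratio after 1 h.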
# [18] = target: Muscarinic acetylcholine receptor M1 (Homo sapiens) (UniProt P11229); experiment: Cholinergic receptor muscarinic 1 (CHRM1) small molecule antagonists, cell-based qHTS assay (AID 1963588); note: nearly all actives have a fitted effect of over 40% in size
# Summary of the method: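 Compounds were tested at 15 concentrations in three independent runs. Dye-loaded CHRM1-CHO cells were exposed 5 min at room temperature before stimulation by acetylcholine added at 50nM. Intracellular calcium was read kinetically on FDSS for 3 min.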
# [19] = target: Muscarinic acetylcholine receptor M1 (Homo sapiens) (UniProt P11229); experiment: Cholinergic receptor muscarinic 1 (CHRM1) small molecule agonists, cell-based qHTS assay (AID 1963589); note: nearly all actives have a fitted effect of over 35% in size
# Summary of the method: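 Calcium flux read-out: kinetic fluorescence at 1 sec intervals after pin-tool compound addition to dye-loaded CHRM1-CHO cells (human M1). Agonist mode; 15 concentrations tested in triplicate independent runs.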
# [20] = target: 5-hydroxytryptamine receptor 2A (Homo sapiens) (UniProt P28223); experiment: 5-hydroxytryptamine receptor 2A (HTR2A) small molecule antagonists, cell-based qHTS assay (AID 1963586); note: nearly all actives have a fitted effect of over 45% in size; note: potency is the fitted concentration of half-maximal effect
# Summary of the method: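 CHO cells stably expressing human HTR2A were plated for 18 h at 37 C, then loaded with calcium dye for 1 h. Compounds were preincubated 5 min at room temperature before DOI (4 nM solution) was added. Kinetic fluorescence was read for 3 min.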
# Sequence of D(2) dopamine receptor (Homo sapiens) (P14416 whole entry, looked up): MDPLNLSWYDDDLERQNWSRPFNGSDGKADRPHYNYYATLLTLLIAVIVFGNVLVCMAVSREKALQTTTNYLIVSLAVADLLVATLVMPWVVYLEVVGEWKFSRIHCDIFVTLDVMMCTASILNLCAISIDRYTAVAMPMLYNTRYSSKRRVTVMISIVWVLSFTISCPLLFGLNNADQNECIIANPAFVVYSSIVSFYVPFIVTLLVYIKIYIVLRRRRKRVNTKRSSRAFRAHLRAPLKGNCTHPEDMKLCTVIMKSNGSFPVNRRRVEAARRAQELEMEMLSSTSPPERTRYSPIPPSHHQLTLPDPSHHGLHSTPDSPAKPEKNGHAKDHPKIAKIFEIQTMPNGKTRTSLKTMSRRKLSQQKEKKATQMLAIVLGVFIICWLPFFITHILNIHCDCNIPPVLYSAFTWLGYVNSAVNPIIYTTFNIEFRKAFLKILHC
# Sequence of Gonadotropin-releasing hormone receptor (Homo sapiens) (P30968 whole entry, looked up): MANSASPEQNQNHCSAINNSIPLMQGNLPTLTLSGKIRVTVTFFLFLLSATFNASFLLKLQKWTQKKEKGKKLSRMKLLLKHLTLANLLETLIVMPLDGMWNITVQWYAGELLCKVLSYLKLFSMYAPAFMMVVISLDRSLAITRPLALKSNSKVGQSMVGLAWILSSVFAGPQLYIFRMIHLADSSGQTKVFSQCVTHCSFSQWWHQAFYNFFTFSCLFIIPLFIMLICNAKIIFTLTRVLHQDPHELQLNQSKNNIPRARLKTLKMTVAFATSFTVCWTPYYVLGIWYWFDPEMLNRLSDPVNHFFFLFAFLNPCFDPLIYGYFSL
# Sequence of KiSS-1 receptor (Homo sapiens) (Q969F8 whole entry, looked up): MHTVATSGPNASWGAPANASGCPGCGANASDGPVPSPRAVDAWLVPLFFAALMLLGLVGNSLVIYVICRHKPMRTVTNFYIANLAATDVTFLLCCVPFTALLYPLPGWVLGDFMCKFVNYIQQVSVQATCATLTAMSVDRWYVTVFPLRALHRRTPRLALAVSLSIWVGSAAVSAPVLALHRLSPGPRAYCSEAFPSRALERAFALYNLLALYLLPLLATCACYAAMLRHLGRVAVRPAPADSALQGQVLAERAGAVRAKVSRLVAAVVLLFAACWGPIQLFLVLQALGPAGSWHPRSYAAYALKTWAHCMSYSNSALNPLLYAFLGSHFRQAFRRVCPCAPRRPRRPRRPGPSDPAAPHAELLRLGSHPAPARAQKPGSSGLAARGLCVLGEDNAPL
# Sequence of Muscarinic acetylcholine receptor M1 (Homo sapiens) (P11229 whole entry, looked up): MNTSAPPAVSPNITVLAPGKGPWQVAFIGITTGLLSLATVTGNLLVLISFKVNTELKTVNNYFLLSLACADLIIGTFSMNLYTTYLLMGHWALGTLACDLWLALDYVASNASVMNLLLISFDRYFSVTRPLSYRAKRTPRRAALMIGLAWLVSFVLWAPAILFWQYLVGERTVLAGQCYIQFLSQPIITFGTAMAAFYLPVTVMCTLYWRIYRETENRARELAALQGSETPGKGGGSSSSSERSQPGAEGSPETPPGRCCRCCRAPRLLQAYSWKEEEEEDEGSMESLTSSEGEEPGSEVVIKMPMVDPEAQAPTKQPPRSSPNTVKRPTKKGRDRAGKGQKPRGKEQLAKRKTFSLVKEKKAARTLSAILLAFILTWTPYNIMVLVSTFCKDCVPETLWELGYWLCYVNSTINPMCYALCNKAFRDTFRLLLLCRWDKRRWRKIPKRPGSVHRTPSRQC
# Sequence of Beta-2 adrenergic receptor (Homo sapiens) (P07550 whole entry, looked up): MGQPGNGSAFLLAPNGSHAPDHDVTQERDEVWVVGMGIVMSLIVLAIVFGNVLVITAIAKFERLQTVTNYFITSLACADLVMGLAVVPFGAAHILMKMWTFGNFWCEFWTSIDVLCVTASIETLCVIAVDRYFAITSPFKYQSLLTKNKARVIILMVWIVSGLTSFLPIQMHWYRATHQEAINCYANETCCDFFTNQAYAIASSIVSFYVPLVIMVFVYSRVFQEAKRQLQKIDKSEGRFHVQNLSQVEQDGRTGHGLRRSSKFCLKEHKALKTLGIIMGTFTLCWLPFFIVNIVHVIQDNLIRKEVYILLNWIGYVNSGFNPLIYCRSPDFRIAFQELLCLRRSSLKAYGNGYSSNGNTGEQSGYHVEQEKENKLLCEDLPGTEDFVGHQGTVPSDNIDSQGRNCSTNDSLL
# Sequence of 5-hydroxytryptamine receptor 2A (Homo sapiens) (P28223 whole entry, looked up): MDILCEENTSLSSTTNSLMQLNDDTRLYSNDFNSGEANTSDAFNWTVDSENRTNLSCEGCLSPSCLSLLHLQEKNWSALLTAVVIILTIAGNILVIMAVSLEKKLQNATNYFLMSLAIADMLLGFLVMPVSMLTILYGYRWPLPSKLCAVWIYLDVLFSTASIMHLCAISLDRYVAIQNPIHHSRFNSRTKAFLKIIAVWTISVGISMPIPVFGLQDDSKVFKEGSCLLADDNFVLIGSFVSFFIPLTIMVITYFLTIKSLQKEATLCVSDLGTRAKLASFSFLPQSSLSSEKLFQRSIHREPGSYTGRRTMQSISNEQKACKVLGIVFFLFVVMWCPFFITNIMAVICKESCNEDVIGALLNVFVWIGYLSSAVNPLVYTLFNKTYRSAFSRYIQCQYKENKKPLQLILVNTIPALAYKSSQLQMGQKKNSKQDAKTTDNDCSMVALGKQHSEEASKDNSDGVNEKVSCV
SMILES,Potency [1],Potency [2],Potency [3],Potency [4],Potency [5],Potency [6],Potency [7],Potency [8],Potency [9],Potency [10],Potency [11],Potency [12],Potency [13],Potency [14],Potency [15],Potency [16],Potency [17],Potency [18],Potency [19],Potency [20]
COCCCOc1ccnc(CS(=O)c2nc3ccccc3[nH]2)c1C (centres undefined),inactive,30.5 µM (active),inactive,inactive,inactive,inactive,inactive,inactive,inactive,inactive,inactive,inactive,inactive,inactive,inactive,inactive,inactive,,,
O=S(=O)(O)CO,inactive,inactive,inactive,inactive,inactive,inactive,inactive,inactive,inactive,inactive,inactive,inactive,inactive,,inactive,inactive,inactive,inactive,inactive,
C[C@H]1C[C@@H](O)CC(C)(C)C1,inactive,inactive,inactive,inactive,inactive,inactive,inactive,inactive,inactive,inactive,inactive,inactive,inactive,,,inactive,inactive,inactive,inactive,
COc1ccc(Cl)cc1C,inactive,inactive,inactive,inactive,inactive,inactive,inactive,inactive,inactive,inactive,inactive,inactive,inactive,inactive,inactive,inactive,,,inactive,
CC1(C)[C@H]2CC[C@](C)(C2)[C@H]1O,inactive,inactive,inactive,inactive,inactive,inactive,inactive,inactive,inactive,inactive,,inactive,inactive,inactive,inactive,inactive,,inactive,inactive,inactive
Nc1nnnn1-c1ccccc1,inactive,inactive,inactive,inactive,inactive,inactive,inactive,inactive,inactive,inactive,,inactive,inactive,inactive,inactive,,inactive,inactive,inactive,inactive
COC(=O)CCC(=O)O,inactive,inactive,inactive,inactive,inactive,inactive,inactive,inactive,inactive,inactive,,inactive,inactive,inactive,inactive,inactive,inactive,inactive,inactive,inactive
CC(=O)CC(C)=O,inactive,inactive,inactive,inactive,inactive,inactive,inactive,inactive,inactive,inactive,inactive,inactive,inactive,inactive,inactive,inactive,inactive,inactive,inactive,
CCCCCCCCCCCCCCCC,inactive,inactive,inactive,inactive,inactive,inactive,inactive,inactive,inactive,,inactive,inactive,inactive,inactive,inactive,inactive,inactive,inactive,inactive,inactive
CCCCCCCCCCCCCCC(=O)NC(CO)CCCCCCCCCCCCCC (centres undefined),inactive,inactive,inactive,inactive,inactive,inactive,inactive,inactive,inactive,,inactive,inactive,inactive,inactive,inactive,inactive,inactive,inactive,inactive,inactive
Cc1c(C)c2c(c(C)c1O)CCC(C)(COc1ccc(CC3SC(=O)NC3=O)cc1)O2 (centres undefined),inactive,inactive,inactive,inactive,inactive,inactive,inactive,inactive,inactive,inactive,,,,inactive,inactive,inactive,inactive,,,
O=C(O)c1cc(-c2ccccc2)nc2ccccc12,inactive,inactive,inactive,inactive,inactive,inactive,inactive,inactive,inactive,inactive,,,inactive,inactive,inactive,inactive,inactive,,inactive,inactive
Oc1ccc(Cl)cc1Sc1cc(Cl)ccc1O,38.5 µM (active),15.3 µM (active) and inactive,inactive,inactive,inactive,inactive,inactive,32.3 µM (active) and inactive,45.7 µM (active) and inactive,18.2 µM (active) and 17.8 µM (active),,,,68.5 µM (active) and inactive,inactive,,inactive,inactive,inactive,29.7 µM (active) and inactive
NC/C=C/C(=O)O,inactive,inactive,inactive,inactive,inactive,inactive,inactive,inactive,inactive,,inactive,inactive,inactive,inactive,inactive,inactive,inactive,inactive,inactive,inactive
O=C(O)CCCCCCCCCCCC(=O)O,30.1 µM (active) and inactive,inactive,inactive,inactive,inactive,inactive,inactive,inactive,inactive,inactive,,,,inactive,inactive,inactive,inactive,inactive,inactive,inactive
